Measured values published in PubChem BioAssay.
Calls of active or inactive are those of the source.

Key:
[1] = compound effects on lung adenocarcinoma cell viability – A549, calcein-AM fluorescence, 48 h, basal, profiling panel (AID 1162); settings: higher = more signal
[2] = compound effects on differentiated 3T3-L1 adipocyte viability – cell-based, 3T3-L1 adipocytes, calcein-AM fluorescence, 48 h, basal, profiling panel (AID 1163); settings: 3T3-L1 adipocytes viability, higher = more signal
[3] = compound effects on hepatocellular carcinoma cell viability – HepG2, calcein-AM fluorescence, 48 h, basal, profiling panel (AID 1164); settings: higher = more signal
[4] = compound effects on multiple myeloma cell viability – MM1S, calcein-AM fluorescence, 48 h, basal, profiling panel (AID 1165); settings: higher = more signal;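 note: viability of MM1S multiple myeloma cells under basal unstimulated conditions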
[5] = calcein-AM signal in unstimulated myeloma cells – cell-based, calcein-AM fluorescence, 48 h, PK04 Diversity Set, profiling panel (AID 1166); settings: RPMI8226 myeloma viability, higher = more signal;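 note: cells grown under basal conditions without added stimulus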
[6] = JC-1 mitochondrial signal, unstimulated HepG2 cells – cell-based, JC-1 fluorescence, 24 h, 100 nL compound, profiling panel (AID 1167); settings: HepG2 mitochondrial potential, higher = more signal
[7] = JC-1 mitochondrial signal, unstimulated adipocytes – cell-based, JC-1 fluorescence, 3T3-L1 adipocytes, 24 h, 100 nL compound, profiling panel (AID 1168); settings: JC-1 mitochondrial fluorescence, higher = more signal, called active from +8 up or from −8 down
[8] = JC-1 mitochondrial signal, unstimulated myeloma cells – cell-based, JC-1 fluorescence, RPMI8226, 24 h, 100 nL compound, profiling panel (AID 1169); settings: JC-1 mitochondrial potential fluorescence, higher = more signal
[9] = JC-1 mitochondrial signal, unstimulated MM1S myeloma – cell-based, JC-1 fluorescence, 24 h, 100 nL compound, profiling panel (AID 1170); settings: MM1S mitochondrial potential, higher = more signal
[10] = resazurin metabolic signal in A549 cells – cell-based, resazurin fluorescence, 24 h, PK04 Diversity Set, profiling panel (AID 1171); settings: A549 viability, higher = more signal, called active from +8 up or from −8 down
Note: test concentration not given here.

Structure (SMILES) | z-score [1] | z-score [2] | z-score [3] | z-score [4] | z-score [5] | z-score [6] | z-score [7] | z-score [8] | z-score [9] | z-score [10]
COCCCNC(=O)C1N=C(c2ccc(OCCCO)cc2)N(c2ccccc2)O1 (stereo not given) | -0.201 | 0.829 | -0.393 | 0.399 | 0.336 | -0.205 | -0.183 (inactive) | -0.492 | -0.213 | 0.938 (inactive)
O=C1OCC=C[C@H]2OC34C=CCN(c5ccc6ccccc6c5)C(=O)[C@H]3N(CCCCCCO)C(=O)[C@@H]4[C@@H]12 (stereo not given in full) | 0.429 | -0.358 | 0.878 | 1.38 | -0.0053 | 0.631 | 0.613 (inactive) | -0.979 | 0.469 | 0.61 (inactive)
CCCC=C(CCC)[C@@H](NS(=O)(=O)c1cccs1)c1ccc(C(=O)OC)cc1 | -3.9 | 0.532 | -5.36 | -3.33 | -4.74 | -4.43 | 1.24 (inactive) | -0.819 | -2.8 | 4.56 (inactive)
O=C1C2C=CC(C(O)c3ccc(F)cc3)N(Nc3ccccc3F)C2C(=O)N1c1ccccc1 (stereo not given) | -1.39 | -1.1 | -1.47 | -0.389 | -0.233 | -1.73 | -1.08 (inactive) | -0.143 | 0.396 | 0.0853 (inactive)
CCCCC(O)C1C=CC2C(=O)N(c3ccccc3)C(=O)C2N1Nc1ccccc1F (stereo not given) | -0.0693 | -0.767 | 0.297 | 0.447 | -0.812 | -1.75 | -0.935 (inactive) | -0.425 | -0.444 | -0.684 (inactive)
CCOC(=O)[C@H]1C/C=C/C[C@H](C(=O)OCC)C(=O)O[C@H]2[C@@H](OC)O[C@H](CO)[C@@H](OC(=O)Nc3ccc(C#N)cc3)[C@@H]2OC1=O | -2.47 | 1.37 | -4.91 | -3.15 | -4.11 | -2.79 | 1.14 (inactive) | -0.975 | -2.11 | -4.98 (inactive)
COCCOC(=O)N1C(=O)[C@@]2(c3cc(C#CC4=CCCCC4)ccc31)[C@H](C(=O)Nc1nc3ccccc3s1)[C@H]1C(=O)O[C@H](c3ccccc3)[C@H](c3ccccc3)N1[C@@H]2c1ccccc1OCCO | -0.812 | 2.14 | -0.789 | -1.59 | -2.27 | -2.7 | -0.2 (inactive) | -0.849 | -1.29 | 0.163 (inactive)
O=C(O)[C@@]1(CCS(=O)(=O)c2ccccc2)COC(c2ccc(OCCCO)cc2)=N1 | 0.518 | -0.664 | -0.0551 | -1.69 | -0.658 | -1.13 | 0.148 (inactive) | 0.943 | -0.436 | 0.221 (inactive)
COc1cc(CO)cc(I)c1O[C@H]1C=C(C(=O)NCCO)C[C@@H](N(CCN2CCOCC2)C(=O)C2CCOC2)[C@@H]1O (stereo not given in full) | 0.736 | -0.917 | 0.51 | 0.317 | 0.402 | 1.05 | 0.57 (inactive) | 0.0404 | 0.684 | -0.435 (inactive)
O=C1NC(=O)C2C1C=CC(C(O)C(c1ccccc1)c1ccccc1)N2Nc1ccc(Cl)cc1Cl (stereo not given) | -2.92 | 0.205 | -2.7 | -3.71 | -4.14 | -3.99 | -0.283 (inactive) | -0.925 | -0.133 | -1.18 (inactive)
O=C1OCC=C[C@H]2OC34C=CCN(CCN5CCOCC5)C(=O)[C@H]3N(CCCO)C(=O)[C@@H]4[C@@H]12 (stereo not given in full) | 0.74 | 1.38 | 0.811 | 1.11 | -1.16 | -0.326 | 0.584 (inactive) | 0.676 | 0.57 | -1.38 (inactive)
CN1C(=O)C2C=CC(C(O)Cc3ccccc3)N(Nc3ccccc3)C2C1=O (stereo not given) | 0.368 | -1.33 | 0.0486 | -1.48 | -0.618 | -1.32 | -1.06 (inactive) | 0.0363 | 0.155 | -0.528 (inactive)
O=C1c2ccccc2[C@@]2(Cc3ccccc3N(CC(F)(F)F)C2=O)[C@H](c2ccc(CO)cc2)N1Cc1ccccc1Cl | 0.609 | 0.889 | -0.0395 | -0.354 | -0.936 | -0.0535 | -0.483 (inactive) | -0.131 | 0.165 | -0.142 (inactive)
CCOC1=C2C(CN(S(=O)(=O)c3ccc(C)cc3)C2c2ccc(C)cc2)C2C(=O)N(c3ccccc3)C(=O)C2C1 (stereo not given) | -0.592 | -0.843 | 0.58 | 0.729 | 0.285 | 0.247 | 1.2 (inactive) | 1.1 | -1.37 | -0.376 (inactive)
COC(=O)[C@@]1(Cc2ccc(F)cc2)[C@H]2c3cc(C(=O)N4CCCC4)n(Cc4cc(C)n(C)n4)c3C[C@H]2CN1C(=O)c1ccccc1 | -0.553 | -0.0099 | 0.499 | -0.391 | -0.382 | 2.16 | -1.13 (inactive) | -0.0438 | -0.461 | -0.156 (inactive)
COc1cc2c(cc1O)C(C1CC1)N(Cc1cc3c(cc1Br)OCO3)CC2 (stereo not given) | -3.4 | -0.204 | -3.79 | -3.15 | -4.48 | -1.85 | -0.457 (inactive) | -0.472 | -2.08 | -4.06 (inactive)

Structure (SMILES) | z-score [1] | z-score [2] | z-score [3] | z-score [4] | z-score [5] | z-score [6] | z-score [7] | z-score [8] | z-score [9] | z-score [10]
CCCCN1CC=CC23O[C@@H]4C=CCOC(=O)[C@@H]4[C@H]2C(=O)N(CCCCCO)[C@@H]3C1=O (stereo not given in full) | -0.503 | -0.122 | -0.781 | 0.276 | 0.778 | -0.235 | 0.17 (inactive) | -0.0189 | -0.0548 | -0.508 (inactive)
C=CCOC(=O)[C@H]1[C@@H]2C(=O)O[C@@H](c3ccccc3)[C@@H](c3ccccc3)N2[C@@H](c2ccc(OCCOC(=O)[C@@H]3C[C@@H]4C(=O)N[C@@H](CCCCN(C)C)C(=O)N4[C@@H]3c3ccc(O)cc3)cc2)[C@]12C(=O)Nc1ccc(I)cc12 | -0.508 | -0.523 | -0.222 | -0.397 | -0.449 | -1.65 | 0.832 (inactive) | -0.7 | -1.6 | 0.183 (inactive)
CCOC(=O)C[C@H]1[C@H](OC(=O)c2cc3ccccc3oc2=O)[C@@H](NC(=O)C2CCCCC2)c2cc(OCCCO)ccc2N1C(=O)c1ccccc1 | -0.11 | 3.15 | 0.914 | 0.172 | -0.594 | 1.36 | -0.186 (inactive) | -0.848 | 0.739 | -0.713 (inactive)
CN1C2C=C(CCCO)C(C3C(=O)N(C(N)=O)C(=O)C32)C1c1ccc(CN2CCCC2)cc1 (stereo not given) | -0.814 | -0.543 | -0.357 | 0.432 | -1.22 | -0.208 | -0.655 (inactive) | 0.234 | -0.137 | 0.0528 (inactive)
COC(=O)[C@@]1(Cc2ccccc2)[C@H]2c3cc(C(=O)N4CCCC4)n(Cc4nc5ccccc5[nH]4)c3C[C@H]2CN1C(=O)c1ccccc1 | -0.579 | 0.887 | -0.537 | -2.39 | -2.19 | 1.73 | -0.807 (inactive) | -0.863 | -0.81 | -0.178 (inactive)
CC(C)(C)OC(=O)CC[C@@]12N=C(c3ccc(OCCCO)cc3)O[C@@H]1c1ccccc1N(CCS(=O)(=O)c1ccccc1)C2=O | 2.14 | 0.828 | 0.116 | -1.6 | -0.72 | 0.741 | 3.28 (inactive) | -0.814 | -1.13 | -1.91 (inactive)
CN(C)CCCC[C@@H]1NC(=O)[C@H]2C[C@@H](C(=O)NCCCCCNC(=O)CS)[C@@H](c3cccc(OCCO)c3)N2C1=O | 0.33 | -0.0603 | 0.0814 | -0.649 | -0.0199 | -0.246 | -0.034 (inactive) | 0.0925 | 0.0356 | -0.0288 (inactive)
C=CCOC(=O)[C@@H]1[C@H]2C(=O)O[C@H](c3ccccc3)[C@H](c3ccccc3)N2[C@H](c2ccc(OCCOC(=O)[C@@H]3C[C@@H]4C(=O)N[C@@H](CCCCN(C)C)C(=O)N4[C@@H]3c3ccc(O)cc3)cc2)[C@@]12C(=O)Nc1ccc(I)cc12 | -0.303 | -0.247 | 0.295 | -0.7 | -0.857 | -1.93 | -0.171 (inactive) | -0.95 | -1.45 | 0.417 (inactive)
COc1ccc([Si](C)(C)[C@H]2[C@H](CC(=O)N3Cc4ccccc4C[C@H]3CO)O[C@@]3(C(=O)N(Cc4ccc(N5CCC5=O)cc4)c4ccccc43)[C@@H]2C)cc1 | -0.279 | 0.656 | -0.727 | -2.32 | -3.26 | 1.67 | 0.657 (inactive) | -1.04 | -0.928 | -0.0964 (inactive)
[N-]=[N+]=NCc1ccccc1C[C@]1(C(=O)NCC(O)CO)N=C(c2ccc(OCCCO)cc2)O[C@H]1c1ccccc1 (stereo not given in full) | -0.691 | 0.0311 | -1.25 | -2.42 | -1.81 | -1.31 | -0.142 (inactive) | -0.547 | -0.727 | -0.246 (inactive)
O=C(NCC(F)(F)F)[C@@H]1c2ccccc2C(=O)N(C2CCCCC2)[C@H]1c1ccc(CO)cc1 | 0.216 | 0.48 | 0.354 | -0.515 | 0.597 | 0.912 | -1.29 (inactive) | 0.329 | 1.67 | 1.21 (inactive)
[N-]=[N+]=NCc1ccccc1C[C@@]1(C(=O)NCC(O)CO)N=C(c2ccc(OCCCO)cc2)O[C@@H]1c1ccccc1N=[N+]=[N-] (stereo not given in full) | -2.46 | 0.223 | -1.75 | -2.92 | -3.45 | -0.158 | -0.731 (inactive) | -1.19 | -0.999 | -3.5 (inactive)
C=CCN1C(=O)[C@]2(O[C@H](CCO)[C@@H]([Si](C)(C)c3ccc(OC)cc3)[C@@H]2C)c2cc(N3C(=O)c4cccc5cccc3c45)ccc21 | -3.27 | 0.105 | -4.63 | -2.63 | -4.34 | -2.32 | 0.697 (inactive) | -0.955 | -2.28 | -5.26 (inactive)
CCCC=C(CCC)[C@@H](NC(=O)Oc1ccc(F)cc1)c1ccc(C(=O)OC)cc1 | -1.33 | -0.609 | 0.0049 | -1.43 | -2.42 | 6.8 | 0.261 (inactive) | -0.754 | -1.44 | 0.717 (inactive)
COC(=O)[C@@]1(Cc2ccc(OC)cc2)[C@H]2c3cc(C(=O)N4CCCC4)n(Cc4ccsc4Br)c3C[C@H]2CN1C(=O)c1ccccc1 | -1.92 | -0.793 | -0.119 | -3.3 | -4.43 | 0.321 | -1.05 (inactive) | -0.822 | -2.91 | -2.75 (inactive)
